# Measured values reported in PubChem BioAssay (NCATS).
# Records with an inconclusive call do not appear. Values without a mark were called inactive. Activity calls are given as the source filed them. Calls follow the shape of the dose curve; as a rule, active = well fitted curve in the direction sought with a large enough effect; inconclusive = small, poorly fitted or top-dose-only effect, or another doubt; inactive = no such curve, though single readings can be large; an effect the other way counts as inactive or inconclusive.
# How the values were obtained:
# PA-1 = assay: Primary qHTS to identify gynecologic anti-cancer compounds using libraries of approved drugs and bioactive compounds (AID 1345084); conditions: Gynecologic cancer cell panel viability, ATPlite luminescence, 48 h; series mostly up to 57.5 µM; also: nearly all actives have a fitted effect of over 55% in size; also: potency is read from the fitted curve at half-maximal effect
# Procedure, shortened: (§1)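 Cells, 1,000 per well, plated 16 h, then exposed 48 h at 37 C to compounds. Viability by ATPlite luminescence after 15 min at room temperature.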
# SKOV3 = assay: as above; conditions: Gynecologic cancer cell panel viability, ATPlite luminescence, 48 h; series mostly up to 57.5 µM
# Procedure, shortened: as §1
# Tov112D = assay: as above; conditions: Gynecologic cancer cell panel viability, ATPlite luminescence, 48 h; series mostly up to 57.5 µM
# Procedure, shortened: as §1
# Tov-21-G = assay: as above; conditions: Gynecologic cancer cell panel viability, ATPlite luminescence, 48 h; series mostly up to 57.5 µM
# Procedure, shortened: as §1
# [1] = qHTS assay to identify inhibitors of the type 1 interferon - major histocompatibility complex class I in skeletal muscle: Counter screen cell viability and HiBit confirmation (AID 1347412); conditions: iHSKM muscle cells + IFN-b, HiBiT or CellTiter-Glo, 24 h; for activity change, negative = inhibition: at 45.9 µM (top of the series); also: potency is read from the fitted curve at half-maximal effect; as to all read-outs here: nearly all actives have a fitted effect of over 60% in size
# Procedure, shortened: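 Duplicate plates, pinned identically: one read for HiBiT-tagged endogenous HLA-B luminescence, the other for ATP-content viability via CellTiter Glo. Cells were genome-engineered human myoblasts given 4 ng/ml IFN-b; compounds 12-pt, 1:3 from 46 uM final; 24 hr exposure.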
# OV90 = assay: Primary qHTS to identify gynecologic anti-cancer compounds using libraries of approved drugs and bioactive compounds (AID 1345084); conditions: Gynecologic cancer cell panel viability, ATPlite luminescence, 48 h; series mostly up to 57.5 µM; also: nearly all actives have a fitted effect of over 55% in size; also: potency is read from the fitted curve at half-maximal effect
# Procedure, shortened: as §1
# [2] = Drug repurposing screens with cells derived from glioblastoma tumor samples (AID 1345199); conditions: GBM patient neurospheres viability, ATP luminescence, 48 h; also: nearly all actives have a fitted effect of over 40% in size
# Procedure, shortened: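 Four patient lines of CD133+ GBM neurospheres were screened at several concentrations; hits were retested in those lines plus three slower-growing GBM lines, using 48-hour treatment and ATP-based viability.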
# [3] = at 45.9 µM (top of the series), tumour line B
# [4] = at 45.9 µM (top of the series), tumour line D
# [5] = at 46 µM (top of the series), tumour line A
# [6] = at 46.1 µM (top of the series), tumour line C
# % is scaled to controls: 0 for no effect and ±100 for the full control effect.
compound,measurement,setting,value
COc1c(OCCCN2CCOCC2)ccc2c3n(c(=NC(=O)c4cnc(N)nc4)nc12)CCN3,Potency,PA-1,0.631 µM (active)
same,Potency,SKOV3,0.0631 µM (active)
same,"activity change, negative = cytotoxicity",Tov112D,-17.3% [at 11.6 µM]
OCCCNc1cc(-c2ccnc(Nc3cccc(Cl)c3)n2)ccn1,Potency,PA-1,0.1 µM (active)
same,Potency,Tov-21-G,0.158 µM (active)
same,Potency,Tov112D,0.316 µM (active)
same,Potency,[1]; HiBiT,0.125 µM (active)
same,"activity change, negative = inhibition",[1]; Viability,15.1%
NC1(Cc2ccc(Cl)cc2)CCN(c2ncnc3[nH]ccc23)CC1,Potency,PA-1,inactive
same,Potency,Tov112D,inactive
NCC(=O)Nc1ccc(-n2nc(C(F)(F)F)cc2-c2ccc3c(ccc4ccccc43)c2)cc1,Potency,OV90,inactive
same,Potency,SKOV3,inactive
same,Potency,Tov112D,inactive
Cc1nc(Nc2n[nH]c3c2CN(C(=O)N[C@H](CN(C)C)c2ccccc2)C3(C)C)c2sccc2n1,Potency,OV90,1.58 µM (active)
same,Potency,SKOV3,7.08 µM (active)
same,Potency,Tov112D,8.91 µM (active)
same,Potency,[1]; HiBiT,0.0625 µM (active)
same,"activity change, negative = inhibition",[1]; Viability,5.01%
O=C(Nc1ncc(-c2cc(C(F)F)nn2-c2c(Cl)cccc2Cl)s1)C1CC1,Potency,PA-1,1.78 µM (active)
same,Potency,Tov-21-G,1.78 µM (active)
same,Potency,Tov112D,1.58 µM (active)
Cc1ccc(C(=O)Nc2ccc(CN3CCN(C)CC3)c(C(F)(F)F)c2)cc1C#Cc1cnc2cccnn12,Potency,OV90,15.8 µM (active)
same,Potency,PA-1,8.91 µM (active)
same,Potency,SKOV3,10 µM (active)
same,Potency,Tov-21-G,7.08 µM (active)
same,Potency,Tov112D,7.94 µM (active)
same,Potency,[1]; HiBiT,6.25 µM (active)
same,Potency,[1]; Viability,15.7 µM (active)
CC[C@@]1(O)C(=O)OCc2c1cc1n(c2=O)Cc2cc3cc(O)ccc3nc2-1,Potency,PA-1,0.282 µM (active)
same,Potency,Tov-21-G,3.55 µM (active)
same,Potency,Tov112D,0.0794 µM (active)
same,Potency,[1]; HiBiT,2.79 µM (active)
same,"activity change, negative = inhibition",[1]; Viability,8.39%
COc1ccc(C(=O)CC2(O)C(=O)Nc3c(Cl)ccc(Cl)c32)cc1 (configuration not stated),Potency,OV90,inactive
same,Potency,PA-1,8.91 µM (active)
same,Potency,Tov112D,3.98 µM (active)
CC(C)c1cc(C(=O)N2Cc3ccc(CN4CCN(C)CC4)cc3C2)c(O)cc1O,Potency,OV90,0.501 µM (active)
same,Potency,PA-1,0.501 µM (active)
same,Potency,Tov-21-G,0.355 µM (active)
Cc1c(CN2CCN(S(C)(=O)=O)CC2)sc2c(N3CCOCC3)nc(-c3cnc(N)nc3)nc12,Potency,OV90,1.41 µM (active)
same,Potency,PA-1,1.58 µM (active)
same,Potency,SKOV3,0.562 µM (active)
same,Potency,Tov-21-G,2 µM (active)
CC(C)(C)c1cc(C(C)(C)C)c(NC(=O)c2c[nH]c3ccccc3c2=O)cc1O,"activity change, negative = inhibition",[1]; HiBiT,-18%
same,"activity change, negative = inhibition",[1]; Viability,-12%
Cc1cc(Nc2cc(NC(=O)c3c(Cl)cccc3Cl)ccn2)nc(N)n1,Potency,[1]; HiBiT,2.79 µM (active)
same,"activity change, negative = inhibition",[1]; Viability,21.4%
C[C@@]12O[C@@H](C[C@]1(O)CO)n1c3ccccc3c3c4c(c5c6ccccc6n2c5c31)CNC4=O,Potency,[1]; HiBiT,0.701 µM (active)
same,"activity change, negative = inhibition",[1]; Viability,-0.759%
CCN1CCN(Cc2ccc(-c3cc4c(N[C@H](C)c5ccccc5)ncnc4[nH]3)cc2)CC1,Potency,[1]; HiBiT,19.8 µM (active)
Cc1ccc(-c2ncn(-c3ccc(Nc4nccc(-c5cccc(N6CCOCC6)c5)n4)cc3)n2)cn1,Potency,[1]; HiBiT,2.49 µM (active)
same,"activity change, negative = inhibition",[1]; Viability,-8.69%
C=CC(=O)Nc1cc2c(Nc3ccc(F)c(Cl)c3)ncnc2cc1C#CC(C)(C)N1CCN(C)CC1,Potency,[1]; Viability,22.2 µM (active)
O=C(NC1CCNCC1)c1[nH]ncc1NC(=O)c1c(Cl)cccc1Cl,Potency,[1]; HiBiT,0.442 µM (active)
same,"activity change, negative = inhibition",[1]; Viability,4.1%
CC(C)C[C@H](NC(=O)CNC(=O)c1cc(Cl)ccc1Cl)B(O)O,Potency,[1]; HiBiT,0.557 µM (active)
O=c1[nH]c(=O)n(C2CCCO2)cc1F (configuration not stated),"activity, negative = cell killing",[2]; [3],-6.45%
same,"activity, negative = cell killing",[2]; [4],-14.2%
same,"activity, negative = cell killing",[2]; [5],-9.36%
same,"activity, negative = cell killing",[2]; [6],-4%
Cn1cncc1[C@@](N)(c1ccc(Cl)cc1)c1ccc2c(c1)c(-c1cccc(Cl)c1)cc(=O)n2C,"activity change, negative = inhibition",[1]; HiBiT,-17.7%
same,"activity change, negative = inhibition",[1]; Viability,-17.4%
COCCn1c2c([n+](Cc3cnccn3)c1C)C(=O)c1ccccc1C2=O,Potency,[1]; HiBiT,1.98 µM (active)
same,Potency,[1]; Viability,2.49 µM (active)
COc1ccc(CC2c3cc(OC)c(OC)cc3CC[N+]2(C)CCC(=O)OCCCCCOC(=O)CC[N+]2(C)CCc3cc(OC)c(OC)cc3C2Cc2ccc(OC)c(OC)c2)cc1OC (configuration not stated),"activity, negative = cell killing","[2]; at 20 µM (top of the series), tumour line C",-5.82%
same,"activity, negative = cell killing","[2]; at 21.2 µM (top of the series), tumour line B",-8.61%
same,"activity, negative = cell killing","[2]; at 21.2 µM (top of the series), tumour line D",-8.93%
same,"activity, negative = cell killing","[2]; at 21.3 µM (top of the series), tumour line A",-14%
O=C(O)CO.[NH2-].[NH2-].[Pt+2],"activity, negative = cell killing",[2]; [3],-16.9%
same,"activity, negative = cell killing",[2]; [4],26.7%
same,"activity, negative = cell killing",[2]; [5],-24.8%
same,"activity, negative = cell killing",[2]; [6],-11%
c1cc(-c2cnn3cc(-c4ccc(OCCN5CCCCC5)cc4)cnc23)ccn1,Potency,[1]; HiBiT,14 µM (active)
CN1c2cc(O)c(N=NC(N)=O)cc2CC1S(=O)(=O)O (configuration not stated),"activity, negative = cell killing",[2]; [3],-14.6%
same,"activity, negative = cell killing",[2]; [4],7.92%
same,"activity, negative = cell killing",[2]; [6],-16.8%
Nc1ccn([C@@H]2CS[C@H](CO)O2)c(=O)n1,"activity, negative = cell killing",[2]; [3],-9.03%
same,"activity, negative = cell killing",[2]; [4],-12.1%
same,"activity, negative = cell killing",[2]; [5],-14.9%
same,"activity, negative = cell killing",[2]; [6],6.78%
CN(c1ncccc1CNc1nc(Nc2ccc3c(c2)CC(=O)N3)ncc1C(F)(F)F)S(C)(=O)=O,Potency,[1]; HiBiT,4.97 µM (active)
same,"activity change, negative = inhibition",[1]; Viability,13.6%
CS(=O)(=O)N1CCN(Cc2cc3nc(-c4cccc5[nH]ncc45)nc(N4CCOCC4)c3s2)CC1,Potency,SKOV3,2.51 µM (active)
same,Potency,Tov112D,inactive
O=c1[nH]nc(Sc2ncc([N+](=O)[O-])s2)n1-c1ccc2c(c1)OCCO2,Potency,[1]; HiBiT,14 µM (active)
CC(C)c1ccc(Cn2ccc3c4c(N)nc(NC5CC5)nc4ccc32)cc1,Potency,[1]; HiBiT,17.6 µM (active)
same,Potency,[1]; Viability,27.9 µM (active)
COc1cc(C(C)C)c2c(c1)S(=O)(=O)N(COc1cc(=O)n3cccc(OCCN4CCCCC4)c3n1)C2=O,"activity change, negative = inhibition",[1]; Viability,-20.7%
COc1cccc2nc(-c3cccs3)nc(NN3C(=O)C=C(C)C3=O)c12,Potency,PA-1,1.58 µM (active)
same,Potency,Tov112D,0.891 µM (active)
same,Potency,[1]; HiBiT,2.79 µM (active)
same,"activity change, negative = inhibition",[1]; Viability,41.4%
